These results are taken from PubChem BioAssay (EPA / NIEHS).

The AC50 is the concentration giving half of the maximal activity seen.

Each structure is given as a SMILES string. Inconclusive results are not listed. The source made the active and inactive calls. Rule for the calls: active = hit-call score of the fitted dose curve at least 0.9, where 1 is the maximum; inconclusive = response in the unintended direction; inactive = score below 0.9.

rat CYP2C13, Cyp2c13 (gene 171521), sequence (P20814 whole entry, looked up): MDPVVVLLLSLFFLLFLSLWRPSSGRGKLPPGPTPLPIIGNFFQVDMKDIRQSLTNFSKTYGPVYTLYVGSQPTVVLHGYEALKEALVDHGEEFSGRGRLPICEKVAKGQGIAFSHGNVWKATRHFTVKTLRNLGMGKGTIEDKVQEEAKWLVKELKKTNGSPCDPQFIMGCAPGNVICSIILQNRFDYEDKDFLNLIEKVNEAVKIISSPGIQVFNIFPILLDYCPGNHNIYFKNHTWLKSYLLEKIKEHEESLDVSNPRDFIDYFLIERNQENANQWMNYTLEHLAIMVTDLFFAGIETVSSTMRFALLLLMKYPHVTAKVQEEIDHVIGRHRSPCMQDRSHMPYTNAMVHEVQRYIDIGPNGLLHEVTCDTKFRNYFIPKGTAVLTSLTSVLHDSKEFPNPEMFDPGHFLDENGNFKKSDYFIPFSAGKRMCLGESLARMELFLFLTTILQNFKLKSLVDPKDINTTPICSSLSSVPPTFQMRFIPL
rat CYP3A2, Cyp3a2 (gene 266682), sequence (P05183 whole entry, looked up): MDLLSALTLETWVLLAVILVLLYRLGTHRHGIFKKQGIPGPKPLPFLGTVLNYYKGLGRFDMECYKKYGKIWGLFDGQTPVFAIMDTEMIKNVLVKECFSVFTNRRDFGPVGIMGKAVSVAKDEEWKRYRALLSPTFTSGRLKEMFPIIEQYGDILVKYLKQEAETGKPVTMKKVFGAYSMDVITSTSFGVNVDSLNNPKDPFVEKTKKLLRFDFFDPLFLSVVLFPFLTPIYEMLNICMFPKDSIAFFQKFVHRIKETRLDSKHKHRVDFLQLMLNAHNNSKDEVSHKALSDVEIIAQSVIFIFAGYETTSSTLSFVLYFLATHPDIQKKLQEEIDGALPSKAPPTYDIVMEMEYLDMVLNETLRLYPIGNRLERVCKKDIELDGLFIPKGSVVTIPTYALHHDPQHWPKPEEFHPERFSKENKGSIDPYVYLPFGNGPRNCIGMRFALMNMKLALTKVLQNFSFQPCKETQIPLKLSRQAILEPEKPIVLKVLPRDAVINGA
human Acetylcholinesterase (AChE), ACHE (gene 43), sequence (P22303 whole entry, looked up): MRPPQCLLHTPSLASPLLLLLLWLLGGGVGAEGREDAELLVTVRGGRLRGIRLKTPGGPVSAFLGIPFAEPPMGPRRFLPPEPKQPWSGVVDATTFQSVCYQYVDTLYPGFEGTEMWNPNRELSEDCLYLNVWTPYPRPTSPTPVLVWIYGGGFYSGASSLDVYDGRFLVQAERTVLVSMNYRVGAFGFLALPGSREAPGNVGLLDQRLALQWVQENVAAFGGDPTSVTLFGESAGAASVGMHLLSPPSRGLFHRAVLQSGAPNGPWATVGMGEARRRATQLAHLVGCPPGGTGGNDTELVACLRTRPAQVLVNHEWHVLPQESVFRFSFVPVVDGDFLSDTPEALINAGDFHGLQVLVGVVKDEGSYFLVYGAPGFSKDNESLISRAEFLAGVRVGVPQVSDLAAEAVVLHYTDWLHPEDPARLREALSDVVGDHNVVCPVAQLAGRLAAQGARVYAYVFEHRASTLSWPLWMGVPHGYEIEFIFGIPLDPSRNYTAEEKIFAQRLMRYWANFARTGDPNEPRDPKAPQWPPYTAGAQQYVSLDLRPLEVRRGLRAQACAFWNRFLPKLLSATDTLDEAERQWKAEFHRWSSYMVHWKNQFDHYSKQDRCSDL

In one test the target is rat CYP2C13, Cyp2c13 (gene 171521) (UniProt P20814). Nature of the test: NVS_ADME_rCYP2C13: NovaScreen (NVS) CYP450-related Enzyme Activity (ADME) Assay for rat CYP2C13 (AID 2283121). In a few lines:
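Recombinant rat CYP2C13 with fluorogenic substrate, 0.75 h cell-free incubation; primary screen in duplicate at 10 uM, actives followed in concentration series. Fluorescence loss relative to acetonitrile control indicates inhibition.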
On to `CCC(C)Nc1c([N+](=O)[O-])cc(C(C)(C)C)cc1[N+](=O)[O-]` (centres undefined), for which the compound was classed as inactive.

For `O=C(Nc1ccccc1)Nc1cnns1`, the outcome was inactive.

With `CCOC1Oc2ccc(OS(C)(=O)=O)cc2C1(C)C` (centres undefined), the AC50 is 7.5 µM (active).

As to `CC[C@H](C)[C@H]1O[C@]2(C=C[C@@H]1C)C[C@@H]1C[C@@H](C/C=C(\C)[C@@H](O[C@H]3C[C@H](OC)[C@@H](O[C@H]4C[C@H](OC)[C@@H](O)[C@H](C)O4)[C@H](C)O3)[C@@H](C)/C=C/C=C3\CO[C@@H]4[C@H](O)C(C)=C[C@@H](C(=O)O1)[C@]34O)O2` (tested in a mixture with another compound), the AC50 was 10 µM (active).

Take `Oc1ccc(Cl)cc1Cc1ccccc1`: the AC50 is 6.35 µM (active).

Turning to `CC(C)(C)C(O)/C(=C\c1ccc(Cl)cc1Cl)n1cncn1` (centres undefined), the half-maximal activity concentration (AC50) was 0.281 µM (active).

In the case of `CC(C)(C)C(O)C(Oc1ccc(Cl)cc1)n1cncn1` (centres undefined), the AC50 was 1.3 µM (active).

As for `COP(=S)(OC)Oc1ccc([N+](=O)[O-])cc1`, the AC50 was 6.55 µM (active).

`CCC(C)(NC(=O)c1cc(Cl)c(C)c(Cl)c1)C(=O)CCl` (centres undefined): the compound was called inactive.

With `CCCN(CCOc1c(Cl)cc(Cl)cc1Cl)C(=O)n1ccnc1`, the AC50 is 0.191 µM (active).

`C#CCN1C(=O)COc2cc(F)c(N3C(=O)C4=C(CCCC4)C3=O)cc21`: the AC50 was 0.992 µM (active).

The target of another test is rat CYP2D1, Cyp2d1 (gene 266684) (UniProt P10633). Put plainly: NVS_ADME_rCYP2D1: NovaScreen (NVS) CYP450-related Enzyme Activity (ADME) Assay for rat CYP2D1 (AID 2283122). A digest of the protocol: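 Cell-free fluorescence enzyme-activity assay on extracted rat CYP2D1 protein, read 0.75 h after dosing. Primary screen in duplicate at 10 uM; qualifying chemicals then run in concentration-response to 20 uM max, loss-of-signal versus acetonitrile baseline.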
rat CYP2D1, Cyp2d1 (gene 266684), sequence (P10633 whole entry, looked up): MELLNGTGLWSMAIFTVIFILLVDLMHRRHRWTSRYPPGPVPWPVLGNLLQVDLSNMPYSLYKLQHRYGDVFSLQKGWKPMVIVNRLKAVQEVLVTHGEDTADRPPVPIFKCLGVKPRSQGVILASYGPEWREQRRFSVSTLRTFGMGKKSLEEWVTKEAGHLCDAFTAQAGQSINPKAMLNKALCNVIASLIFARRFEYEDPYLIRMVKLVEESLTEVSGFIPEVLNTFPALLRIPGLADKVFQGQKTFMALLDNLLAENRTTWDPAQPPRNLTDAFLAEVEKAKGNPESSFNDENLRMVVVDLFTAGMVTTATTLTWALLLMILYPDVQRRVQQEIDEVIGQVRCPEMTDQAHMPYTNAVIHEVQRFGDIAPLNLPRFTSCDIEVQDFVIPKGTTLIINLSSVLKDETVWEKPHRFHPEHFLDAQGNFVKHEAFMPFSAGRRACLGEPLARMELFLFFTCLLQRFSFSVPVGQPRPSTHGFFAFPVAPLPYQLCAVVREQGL
Turning to `O=C(Nc1ccccc1)Nc1cnns1`, the AC50 was 8.7 µM (active).

Take `CCOC1Oc2ccc(OS(C)(=O)=O)cc2C1(C)C` (centres undefined): the result was inactive.

`Oc1ccc(Cl)cc1Cc1ccccc1`: the AC50 is 10 µM (active).

`CC(C)(C)C(O)/C(=C\c1ccc(Cl)cc1Cl)n1cncn1` (centres undefined): the AC50 was 0.603 µM (active).

Consider `CCCN(CCOc1c(Cl)cc(Cl)cc1Cl)C(=O)n1ccnc1`, for which the AC50 was 1.22 µM (active).

Regarding `Cc1[nH]c(=O)n(C(C)(C)C)c(=O)c1Cl`, the concentration at half-maximal activity (AC50) is 3.45 µM (active).

The target in the next test is rat CYP2D2, Cyp2d26 (gene 25053) (UniProt P10634). Put plainly: NVS_ADME_rCYP2D2: NovaScreen (NVS) CYP450-related Enzyme Activity (ADME) Assay for rat CYP2D2 (AID 2283124). Here is the method: NVS_ADME_rCYP2D2 is a biochemical, single-readout assay that uses extracted gene-proteins in a cell-free assay. Measurements were taken 0.75 hour after chemical dosing in a 96-well plate.NVS_ADME_rCYP2D2 is one of one assay component(s) measured or calculated from the NVS_ADME_rCYP2D2 assay. It is designed to make measurements of enzyme activity, a form of enzyme reporter, as detected with fluorescence intensity signals by Fluorescence technology.Data from the assay component NVS_ADME_rCYP2D2 was analyzed into 1 assay endpoint. This assay endpoint, NVS_ADME_rCYP2D2, was analyzed in the positive analysis fitting direction relative to Acetonitrile as the negative control and baseline of activity. Using a type of enzyme reporter, loss-of-signal activity can be used to understand changes in the enzymatic activity as they relate to the gene Cyp2d2. Furthermore, this assay endpoint can be referred to as a primary readout, because this assay has produced multiple assay endpoints where this one serves a enzymatic activity function. To generalize the intended target to other relatable targets, this assay endpoint is annotated to the cyp intended target family, where the subfamily is xenobiotic metabolism.
rat CYP2D2, Cyp2d26 (gene 25053), sequence (P10634 whole entry, looked up): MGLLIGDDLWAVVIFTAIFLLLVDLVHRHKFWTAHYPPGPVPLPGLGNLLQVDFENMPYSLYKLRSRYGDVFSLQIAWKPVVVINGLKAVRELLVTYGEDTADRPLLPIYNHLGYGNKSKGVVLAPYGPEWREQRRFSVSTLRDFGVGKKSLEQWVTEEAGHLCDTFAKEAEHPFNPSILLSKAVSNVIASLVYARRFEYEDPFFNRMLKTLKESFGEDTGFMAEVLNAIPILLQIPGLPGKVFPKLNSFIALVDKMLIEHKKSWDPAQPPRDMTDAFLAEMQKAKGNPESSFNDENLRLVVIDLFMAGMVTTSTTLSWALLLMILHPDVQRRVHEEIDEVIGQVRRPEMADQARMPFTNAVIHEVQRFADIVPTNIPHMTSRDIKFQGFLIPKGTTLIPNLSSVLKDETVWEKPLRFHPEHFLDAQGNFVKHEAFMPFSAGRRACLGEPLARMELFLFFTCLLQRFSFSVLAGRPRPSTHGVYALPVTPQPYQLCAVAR
Binding assays used specific radioligands (tritiated, iodinated) with non-radioactive competitive displacement ligands in agonist or antagonist protocols (as indicated) and various reference compounds and inhibitors to titrate specific binding to receptors and transporters. Most enzyme assays (CYPs, kinases, phosphatases, proteases, HDACs) used recombinant protein and specific substrates (fluorescence mostly, some colorimetric and radioactive) and inhibitors, followed by a biochemical separation of substrate and product. All assays for the biochemical HTS were initially run in duplicate at a single concentration (10 uM for CYP450 assays and 25 uM for all others). Assay-chemical combinations meeting a pre-defined threshold (e.g., 30% inhibition and other criteria defined below) were then run in singleton concentration-response format with maximum concentration of 20 uM for CYPs and 50 uM for all others. Each assay was run with positive and negative controls, and concurrent controls on every plate. The follow-up (secondary) screen tested active chemical-pairs in concentration series, as well as a few additional assays not tested in the primary screen, some selected negative inactives, and several cases re-run in the concentration series for confirmatory purposes.
On to `Oc1cc(Cl)ccc1Oc1ccc(Cl)cc1Cl`, for which the AC50 was 10 µM (active).

On to `[2H]C1([2H])[n+]2ccccc2-c2cccc[n+]2C1([2H])[2H]`, for which the AC50 was 10 µM (active).

Turning to `O=C(Nc1ccccc1)Nc1cnns1`, the AC50 is 4.41 µM (active).

Take `N#Cc1c(Cl)c(Cl)c(Cl)c(C#N)c1Cl`: the result was inactive.

Regarding `CC[C@H](C)[C@H]1O[C@]2(C=C[C@@H]1C)C[C@@H]1C[C@@H](C/C=C(\C)[C@@H](O[C@H]3C[C@H](OC)[C@@H](O[C@H]4C[C@H](OC)[C@@H](O)[C@H](C)O4)[C@H](C)O3)[C@@H](C)/C=C/C=C3\CO[C@@H]4[C@H](O)C(C)=C[C@@H](C(=O)O1)[C@]34O)O2` (tested in a mixture with another compound), the AC50 is 2.23 µM (active).

As to `Oc1ccc(Cl)cc1Cc1ccccc1`, the AC50 is 5.11 µM (active).

In the case of `CC(C)(C)C(O)/C(=C\c1ccc(Cl)cc1Cl)n1cncn1` (centres undefined), the AC50 was 0.837 µM (active).

On to `CC(C)N(C(=O)COc1nnc(C(F)(F)F)s1)c1ccc(F)cc1`, for which the half-maximal activity concentration (AC50) was 10 µM (active).

Turning to `CCCN(CCOc1c(Cl)cc(Cl)cc1Cl)C(=O)n1ccnc1`, the AC50 was 0.159 µM (active).

A further test deals with rat CYP3A2, Cyp3a2 (gene 266682) (UniProt P05183). Put plainly: NVS_ADME_rCYP3A2: NovaScreen (NVS) CYP450-related Enzyme Activity (ADME) Assay for rat CYP3A2 (AID 2283128). In a few lines:
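Cell-free rat CYP3A2 enzyme assay with fluorescent substrate, read 0.5 h after dosing. Primary duplicate screen at 10 uM; actives run in concentration-response up to 20 uM, relative to acetonitrile baseline.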
Take `COc1nn(CSP(=S)(OC)OC)c(=O)s1`: the concentration at half-maximal activity (AC50) was 0.774 µM (active).

As for `CNC(=O)CSP(=S)(OC)OC`, the AC50 is 5.06 µM (active).

Regarding `N#Cc1c(Cl)c(Cl)c(Cl)c(C#N)c1Cl`, the AC50 is 0.241 µM (active).

With `CC(C)(C)C(O)/C(=C\c1ccc(Cl)cc1Cl)n1cncn1` (centres undefined), the concentration at half-maximal activity (AC50) was 0.669 µM (active).

Turning to `CC(C)(C)C(O)C(Oc1ccc(Cl)cc1)n1cncn1` (centres undefined), the AC50 is 8.09 µM (active).

Turning to `COP(=S)(OC)Oc1ccc([N+](=O)[O-])cc1`, the AC50 is 4.97 µM (active).

For the compound `CCCN(CCOc1c(Cl)cc(Cl)cc1Cl)C(=O)n1ccnc1`, the half-maximal activity concentration (AC50) is 1.39 µM (active).

Take `C#CCN1C(=O)COc2cc(F)c(N3C(=O)C4=C(CCCC4)C3=O)cc21`: the AC50 was 5.33 µM (active).

A further test has as its target human Acetylcholinesterase (AChE), ACHE (gene 43) (UniProt P22303). Nature of the test: NVS_ENZ_hAChE: NovaScreen (NVS) Enzymatic Assay for human Acetylcholinesterase (AChE) (AID 2283129). In a few lines:
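Cell-free colorimetric enzyme-activity assay; compounds read 0.33 hour after dosing, loss of signal vs DMSO baseline. Primary screen in duplicate at 25 uM single concentration, with active compounds retested in concentration series.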
As to `[2H]C1([2H])[n+]2ccccc2-c2cccc[n+]2C1([2H])[2H]`, the compound was called inactive.

Turning to `CNC(=O)Oc1ccccc1OC(C)C`, the concentration at half-maximal activity (AC50) is 25 µM (active).

For the compound `N#Cc1c(Cl)c(Cl)c(Cl)c(C#N)c1Cl`, the outcome was inactive.

For `CC(C)N(C(=O)COc1nnc(C(F)(F)F)s1)c1ccc(F)cc1`, the AC50 was 16.5 µM (active).

Turning to `COP(=S)(OC)Oc1ccc([N+](=O)[O-])cc1`, the call was inactive.
